From PubChem BioAssay (Tox21)
Several values for one entry are separate records, joined by “and”; a condition that tells them apart may be missing. Identical values can stand only once. Records with an inconclusive call do not appear. The source holds several records for some structures; these can differ, active in one and inactive in another. Activity calls are given as the source filed them. Unless noted, calls follow the shape of the full dose curve.

Legend:
[1] = Nuclear factor erythroid 2-related factor 2/antioxidant responsive element (Nrf2/ARE) small molecule agonists: qHTS cell viability counter screen in human keratinocytes (AID 1919968; active = well fitted curve in the direction sought with a large enough effect in the repeat runs; an effect the other way counts as inactive or inconclusive; also: nearly all actives have a fitted effect of over 55% in size; also: potency is read from the fitted curve at half-maximal effect)
Summary of the method: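 Cytotoxicity was multiplexed with the Nrf2/ARE luciferase assay in the same wells. Stably transfected HaCaT keratinocytes were treated with test compounds for 23 h at 37 C. Cell viability was then measured by CellTiter-Fluor fluorescence.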

[2] = Nuclear factor erythroid 2-related factor 2/antioxidant responsive element (Nrf2/ARE) small molecule agonists: luciferase reporter gene qHTS assay in human keratinocytes (AID 1919969); also: nearly all actives have a fitted effect of over 35% in size; also: potency is read from the fitted curve at half-maximal effect
[3] = biological target: Gonadotropin-releasing hormone receptor (Homo sapiens) (UniProt P30968); test: Human gonadotropin-releasing hormone receptor (GnRHR) small molecule agonists, calcium flux assay in GnRHR-HEK293 cells (AID 1920063); also: nearly all actives have a fitted effect of over 35% in size; also: potency is read from the fitted curve at half-maximal effect
Summary of the method: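 Agonist activity was measured as intracellular calcium flux in HEK293 cells engineered to stably express human GnRHR. After dye loading for 1 hour at 37 C, compounds in DMSO were added and fluorescence was followed for 3 minutes.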

[4] = biological target: KiSS-1 receptor (Homo sapiens) (UniProt Q969F8); test: Human kisspeptin (KISS1R) small molecule agonists, calcium flux assay in KISS1R-HEK293 cells (AID 1920064; active = well fitted curve in the direction sought with a large enough effect in the repeat runs; an effect the other way counts as inactive or inconclusive)
Summary of the method: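 Agonist activity is monitored as intracellular calcium rise in engineered HEK293 cells carrying human KISS1R. Cells are dye-loaded for 1 h at 37 C before compound addition, and fluorescence is recorded for 3 min.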

[5] = G protein-coupled receptor (GPCR) small molecule agonists, calcium flux assay: HEK293 wild type cell line counter screen (AID 1920065)
Summary of the method: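 Seed cells, incubate 18 h (37 C, 5% CO2); add calcium dye, 1 h at 37 C; pin-transfer compounds, ATP control or DMSO; read fluorescence 480/540 nm each second for 3 min.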

[6] = p53 small molecule agonists, cell-based qHTS assay with human liver microsomes (AID 1963577);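 also: p53 response element beta-lactamase reporter cells with liver microsomes plus NADPH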
Summary of the method: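 HLM-supplemented p53RE-bla reporter assay: 16 h compound exposure at 37 C, microsomes and NADPH each 0.5 mg/mL final, read by fluorescence intensity.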

[7] = p53 small molecule agonists, cell-based qHTS assay with rat liver microsomes (AID 1963578)
Summary of the method: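 Quantitative HTS of the Tox21 10K library: p53RE-bla cells, rat liver microsomes plus NADPH at 0.5 mg/mL final each, 16 h at 37 C, beta-lactamase fluorescence detection.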

[8] = p53 small molecule agonists, cell-based qHTS assay with rat liver microsomes: qHTS cell viability counter screen (AID 1963580); also: nearly all actives have a fitted effect of over 45% in size
Summary of the method: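 Cytotoxicity counter screen: intracellular ATP measured by CellTiter-Glo luminescence in the same wells as the beta-lactamase reporter read, on HCT-116 p53RE-bla cells exposed 16 h at 37 C to compounds with rat liver microsomes and NADPH, each 0.5 mg/mL final.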

[9] = p53 small molecule agonists, cell-based qHTS assay: qHTS cell viability counter screen (AID 1963581); also: nearly all actives have a fitted effect of over 45% in size; also: potency is read from the fitted curve at half-maximal effect
Summary of the method: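 Viability was counter-screened in parallel with the p53 agonist reporter by measuring intracellular ATP luminescence in the same HCT-116 p53RE-bla wells after 16 h compound treatment at 37 C.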

[10] = p53 small molecule agonists, cell-based qHTS assay (AID 1963582; active = well fitted activation curve with a large enough effect in the signal ratio in the repeat runs, not every such curve was filed as active; the % refers to the signal ratio)
Summary of the method: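 Cells carrying a p53-responsive bla reporter are treated with test compounds for 16 h at 37 C; beta-lactamase activity is then detected with LiveBLAzer B/G FRET substrate after 2 h at room temperature.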

[11] = biological target: 5-hydroxytryptamine receptor 2A (Homo sapiens) (UniProt P28223); test: 5-hydroxytryptamine receptor 2A (HTR2A) small molecule antagonists, cell-based qHTS assay (AID 1963586); also: nearly all actives have a fitted effect of over 45% in size; also: potency is read from the fitted curve at half-maximal effect
Summary of the method: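 CHO cells stably expressing human HTR2A were plated for 18 h at 37 C, then loaded with calcium dye for 1 h. Compounds were preincubated 5 min at room temperature before DOI (4 nM solution) was added. Kinetic fluorescence was read for 3 min.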

[12] = biological target: 5-hydroxytryptamine receptor 2A (Homo sapiens) (UniProt P28223); test: 5-hydroxytryptamine receptor 2A (HTR2A) small molecule agonists, cell-based qHTS assay (AID 1963587); also: nearly all actives have a fitted effect of over 30% in size; also: potency is read from the fitted curve at half-maximal effect
Summary of the method: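 CHO cells stably expressing human HTR2A, plated 18 h, loaded with calcium dye 1 h at 37 C. Agonist mode: compounds added and intracellular calcium fluorescence recorded kinetically for 2 min at 1 sec intervals.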

[13] = biological target: Muscarinic acetylcholine receptor M1 (Homo sapiens) (UniProt P11229); test: Cholinergic receptor muscarinic 1 (CHRM1) small molecule antagonists, cell-based qHTS assay (AID 1963588); also: nearly all actives have a fitted effect of over 40% in size; also: potency is read from the fitted curve at half-maximal effect
Summary of the method: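 Compounds were tested at 15 concentrations in three independent runs. Dye-loaded CHRM1-CHO cells were exposed 5 min at room temperature before stimulation by acetylcholine added at 50nM. Intracellular calcium was read kinetically on FDSS for 3 min.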

[14] = biological target: Muscarinic acetylcholine receptor M1 (Homo sapiens) (UniProt P11229); test: Cholinergic receptor muscarinic 1 (CHRM1) small molecule agonists, cell-based qHTS assay (AID 1963589); also: nearly all actives have a fitted effect of over 35% in size
Summary of the method: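 Cells were plated and incubated 18 h at 37 C/5% CO2, loaded with calcium dye for 1 h at 37 C, then treated with compounds in DMSO. Fluorescence was recorded kinetically at 1 sec intervals.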

[15] = cAMP Responsive Elements (CRE) small molecule agonists, cell-based qHTS assay (AID 1963590)
Summary of the method: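 Cells carrying a CRE-driven beta-lactamase reporter (HEK 293T) are seeded, incubated overnight (18 h), and treated with test compounds for 3 h at 37 C; reporter activity is then detected with a FRET substrate after 2 h at room temperature.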

[16] = cAMP Responsive Elements (CRE) small molecule antagonists, cell-based qHTS assay (AID 1963591; active = well fitted inhibition curve with a large enough effect in the signal ratio in the repeat runs, not every such curve was filed as active; the % refers to the signal ratio)
Summary of the method: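 Cells (CRE-bla HEK 293T, DMEM with 10% dialyzed FBS and 25 mM HEPES) are seeded and incubated 18 h. Compounds are added with NKH477 agonist at 0.25 uM final for 3 h, then FRET substrate for 2 h.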

[17] = biological target: Beta-2 adrenergic receptor (Homo sapiens) (UniProt P07550); test: Adrenergic beta2 receptor (ADRB2) small molecule antagonists, cell-based qHTS assay (AID 1963592); also: series mostly up to about 92 µM; nearly all actives have a fitted effect of over 50% in size
Summary of the method: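 Assay format: CHO-ADRB2 cells, 18-20hr seeding at 37C/5% CO2, then compound plus 1nM isoproterenol agonist mix for 0.5hr RT. Homogeneous time-resolved fluorescence cAMP detection after 1hr, expressed as 665/615 nm ratio.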

[18] = biological target: D(2) dopamine receptor (Homo sapiens) (UniProt P14416); test: Dopamine D2 receptor (DRD2) small molecule agonists, cell-based qHTS assay (AID 1963594); also: nearly all actives have a fitted effect of over 35% in size
Summary of the method: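 HEK293 cells stably expressing human DRD2, pre-treated with PDE inhibitor Ro20-1724 (0.1 mM final) and compound 10 min at room temperature, then stimulated with NKH477 (200nM […]) for 30 min. cAMP read by HTRF (665/620 nm).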

[19] = biological target: D(2) dopamine receptor (Homo sapiens) (UniProt P14416); test: Dopamine D2 receptor (DRD2) small molecule antagonists, cell-based qHTS assay (AID 1963595; active = well fitted inhibition curve with a large enough effect in the signal ratio in the repeat runs, with a control signal flat; the % refers to the signal ratio; also: potency is read from the fitted curve at half-maximal effect)
Summary of the method: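 HTRF cAMP read-out at 665 and 620 nm emission (340 nm excitation). Antagonist mode: compounds were tested against 12 nM quinpirole in DRD2-HEK293 cells, with 200 nM NKH477 raising cAMP and 0.1 mM Ro20-1724 blocking its breakdown.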

[20] = p53 small molecule agonists, cell-based qHTS assay with human liver microsomes: qHTS cell viability counter screen (AID 1963579); also: nearly all actives have a fitted effect of over 45% in size; also: potency is read from the fitted curve at half-maximal effect
Summary of the method: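 Viability of p53RE-bla cells is measured as CellTiter-Glo luminescence following a 16 h, 37 C incubation with compound, liver microsomes from human donors and NADPH.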

Measured: Potency

Sequence of D(2) dopamine receptor (Homo sapiens) (P14416 whole entry, looked up): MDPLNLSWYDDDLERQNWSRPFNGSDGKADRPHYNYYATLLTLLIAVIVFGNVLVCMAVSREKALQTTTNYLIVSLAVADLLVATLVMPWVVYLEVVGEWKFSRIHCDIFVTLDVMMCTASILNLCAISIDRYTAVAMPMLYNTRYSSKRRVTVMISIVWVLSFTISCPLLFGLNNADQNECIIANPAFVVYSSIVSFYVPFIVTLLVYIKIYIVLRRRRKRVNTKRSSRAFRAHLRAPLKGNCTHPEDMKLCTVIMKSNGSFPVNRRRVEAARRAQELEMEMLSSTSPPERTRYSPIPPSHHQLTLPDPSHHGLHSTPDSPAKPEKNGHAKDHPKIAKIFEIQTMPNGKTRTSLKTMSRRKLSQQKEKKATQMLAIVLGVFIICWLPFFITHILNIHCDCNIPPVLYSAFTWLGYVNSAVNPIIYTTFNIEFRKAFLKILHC
Sequence of KiSS-1 receptor (Homo sapiens) (Q969F8 whole entry, looked up): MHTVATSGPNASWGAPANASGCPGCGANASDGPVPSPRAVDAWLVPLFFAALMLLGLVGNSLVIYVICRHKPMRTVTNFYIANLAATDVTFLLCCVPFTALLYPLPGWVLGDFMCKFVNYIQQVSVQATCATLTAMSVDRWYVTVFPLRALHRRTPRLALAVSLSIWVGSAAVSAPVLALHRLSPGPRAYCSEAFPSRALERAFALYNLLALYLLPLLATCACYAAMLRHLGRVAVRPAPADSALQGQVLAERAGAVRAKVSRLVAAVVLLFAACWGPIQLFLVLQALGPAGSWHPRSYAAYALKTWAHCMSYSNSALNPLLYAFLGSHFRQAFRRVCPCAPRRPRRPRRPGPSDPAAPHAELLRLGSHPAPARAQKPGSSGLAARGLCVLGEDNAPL
Sequence of Beta-2 adrenergic receptor (Homo sapiens) (P07550 whole entry, looked up): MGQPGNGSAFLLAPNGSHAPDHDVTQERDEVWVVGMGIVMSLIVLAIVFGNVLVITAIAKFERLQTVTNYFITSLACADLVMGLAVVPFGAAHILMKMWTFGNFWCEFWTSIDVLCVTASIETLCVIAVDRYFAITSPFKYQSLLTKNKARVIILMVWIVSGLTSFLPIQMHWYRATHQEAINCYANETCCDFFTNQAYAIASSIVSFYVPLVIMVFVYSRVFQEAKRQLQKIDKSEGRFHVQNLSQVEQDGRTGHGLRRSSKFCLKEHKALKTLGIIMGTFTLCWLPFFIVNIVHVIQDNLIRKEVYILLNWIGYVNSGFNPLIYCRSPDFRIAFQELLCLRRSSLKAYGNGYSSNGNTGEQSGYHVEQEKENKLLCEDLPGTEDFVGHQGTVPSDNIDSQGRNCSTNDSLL
Sequence of Gonadotropin-releasing hormone receptor (Homo sapiens) (P30968 whole entry, looked up): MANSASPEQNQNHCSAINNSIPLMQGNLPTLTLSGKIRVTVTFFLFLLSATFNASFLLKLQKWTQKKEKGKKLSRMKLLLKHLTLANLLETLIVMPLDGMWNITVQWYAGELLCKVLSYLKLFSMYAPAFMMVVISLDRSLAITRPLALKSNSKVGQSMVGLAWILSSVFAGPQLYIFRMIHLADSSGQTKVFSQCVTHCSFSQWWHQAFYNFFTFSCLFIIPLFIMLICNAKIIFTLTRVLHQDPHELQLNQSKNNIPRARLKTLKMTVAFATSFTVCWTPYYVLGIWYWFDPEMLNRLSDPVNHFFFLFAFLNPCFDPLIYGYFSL
Sequence of 5-hydroxytryptamine receptor 2A (Homo sapiens) (P28223 whole entry, looked up): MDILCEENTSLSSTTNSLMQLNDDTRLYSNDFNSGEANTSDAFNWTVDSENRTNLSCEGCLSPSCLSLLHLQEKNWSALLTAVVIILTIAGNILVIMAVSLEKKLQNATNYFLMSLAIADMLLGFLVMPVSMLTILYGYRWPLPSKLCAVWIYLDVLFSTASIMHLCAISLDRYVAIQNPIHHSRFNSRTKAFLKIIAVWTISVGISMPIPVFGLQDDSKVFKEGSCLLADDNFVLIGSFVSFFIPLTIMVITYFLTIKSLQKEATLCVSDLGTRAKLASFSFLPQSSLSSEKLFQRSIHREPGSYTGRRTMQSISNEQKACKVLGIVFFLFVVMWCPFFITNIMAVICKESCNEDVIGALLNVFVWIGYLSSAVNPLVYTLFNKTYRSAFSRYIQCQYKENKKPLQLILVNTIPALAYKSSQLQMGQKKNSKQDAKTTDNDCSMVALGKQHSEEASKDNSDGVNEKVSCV
Sequence of Muscarinic acetylcholine receptor M1 (Homo sapiens) (P11229 whole entry, looked up): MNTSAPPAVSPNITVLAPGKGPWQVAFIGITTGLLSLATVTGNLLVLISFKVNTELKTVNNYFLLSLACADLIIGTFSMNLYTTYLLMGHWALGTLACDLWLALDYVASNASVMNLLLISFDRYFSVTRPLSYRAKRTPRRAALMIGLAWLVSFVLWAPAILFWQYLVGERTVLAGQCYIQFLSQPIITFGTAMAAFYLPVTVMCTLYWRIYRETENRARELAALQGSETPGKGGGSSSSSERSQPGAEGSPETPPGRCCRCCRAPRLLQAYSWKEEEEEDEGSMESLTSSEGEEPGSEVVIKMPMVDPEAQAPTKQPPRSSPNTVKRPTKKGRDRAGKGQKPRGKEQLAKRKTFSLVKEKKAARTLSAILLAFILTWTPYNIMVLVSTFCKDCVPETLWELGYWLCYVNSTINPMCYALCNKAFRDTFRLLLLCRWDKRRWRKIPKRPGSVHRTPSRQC

CCOC(=O)c1ccccc1S(=O)(=O)NC(=O)Nc1nc(Cl)cc(OC)n1
not listed: [20]
inactive: all other assays above

CCCCCCCCCCCC[N+](C)(C)CCOc1ccccc1
748 nM (active) and inactive: [13]
active: [1] 27.3 µM | [3] 38.9 µM and 16.9 µM | [11] 133 nM and 46 nM | [12] 43.7 µM | [19] 48.6 µM
45.8 µM (active) and inactive: [20] | [9]
not listed: [8] | [15]
inactive: all other assays above

N#CC(Cl)Cl
active: [2] 59.5 µM
not listed: [19] | [20]
inactive: all other assays above

N#Cc1ccccc1Cl
not listed: [8] | [11]
inactive: all other assays above

CC[n+]1c(-c2ccccc2)c2cc(N)ccc2c2ccc(N)cc21
active: [1] 48.3 µM and 7.5 µM | [13] 8.36 µM and 9.18 µM
inactive and 10.6 µM (active): [2]
not listed: [8] | [10] | [11] | [16] | [17] | [18] | [19]
inactive: all other assays above

Cc1ncc2n1-c1ccc(Cl)cc1C(c1ccccc1F)=NC2
not listed: [8]
inactive: all other assays above

C[C@]1(O)CC[C@H]2[C@@H]3CCC4=CC(=O)CC[C@]4(C)[C@@]3(F)[C@@H](O)C[C@@]21C
not listed: [8]
inactive: all other assays above

CCOC(=O)c1cncn1C(C)c1ccccc1 (stereo not drawn)
not listed: [20]
inactive: all other assays above

Nc1ccc([N+](=O)[O-])cc1N
active: [1] 13.7 µM | [2] 34.4 µM
not listed: [8] | [16] | [17]
inactive: all other assays above

CC(C)OC(=O)Cc1ccccc1
not listed: [20]
inactive: all other assays above

Brc1ccc(Br)cc1
not listed: [8]
inactive: all other assays above

COc1ccc(C=O)cc1
not listed: [8] | [12]
inactive: all other assays above

CCCCCCCCCCCOC(=O)c1ccccc1C(=O)OCCCCCCCCCCC
not listed: [8] | [12] | [16]
inactive: all other assays above
